From the supplement of paper PMC4188521 come the findings set out here.

Compound in this assay: CCc1cnn2c(NCc3ccc[n+]([O-])c3)cc(N3CCCC[C@H]3CCO)nc12 [dinaciclib]
Description: cell viability remaining relative to DMSO control; higher = less cytotoxic (more viable cells). The conditions noted are these: 100 nM; 24 h. As for the experimental part: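 Solid tumor cell lines were treated with dinaciclib (100 nM) for 24 hr. Viability was measured by CellTiter-Glo ATP luminescence and expressed as % of DMSO-treated control wells (mean of 2-6 plates, triplicate wells per plate).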
Regarding HCC1500, the cell viability remaining was 46.2%.
The result for SCC25 reads 20.5%.
For the target OVMANA, the cell viability remaining was found to be 87.9%.
To H2122 belongs 48.2%.
To HCC1187 belongs 21.6%; to ASPC1, 93.6%.
The result for SU8686 reads 48.9%; that for HLE, 37.7%; that for MG63, 86.8%.
For the target TOV112D, the cell viability remaining came out at 16%.
To HCC827 belongs 67.9%.
As for TYKNU, the cell viability remaining came to 83.8%.
The result for CORL23 reads 62.8%; that for COLO704, 78.2%; that for HCT15, 45.4%.
On to H1568, for which the cell viability remaining turned out to be 28.7%.
The result for H1792 reads 60.9%; that for BT483, 83.9%.
The result for CAL120 reads 76.8%; that for JIMT1, 66.2%; that for CFPAC1, 85.5%.
The result for RKN reads 55.6%.
Consider H526, for which the cell viability remaining turned out to be 16.7%.
Take SKNDZ: the cell viability remaining was 44.1%.
AZ521: the cell viability remaining was determined as 56.1%.
To SJRH30 belongs 12%.
The result for H2452 reads 21.1%; that for SW1116, 86.8%; that for HS852T, 54.3%.
The result for SKLU1 reads 82.6%; that for HS934T, 124%.
As to HS695T, the cell viability remaining worked out at 72.9%.
To OV90 belongs 99.8%.
To HS600T belongs 93.8%; to 22RV1, 50.2%.
The result for RPMI7951 reads 45.3%.
Regarding SW948, the cell viability remaining is 72.6%.
The result for HEC1A reads 49%; that for DAOY, 23.4%.
To SW403 belongs 74.9%.
